# Laboratory results: PubChem BioAssay
# Activity calls are given as the source filed them.
# How the values were obtained:
# [1] = system: Plasmodium falciparum Sir2 (PF13_0152, Sir2A); experiment: pfSir2 binders on small-molecule microarrays, primary screen, biochemical, small-molecule microarray, 635 nm fluorescence (AID 1098); conditions: small-molecule microarray binding, fluorescence 635 nm; higher = more signal;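 note: score merges spot fluorescence intensity with its signal-to-noise ratio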
# [2] = small-molecule microarray binders of probe aDKK1, primary screen, biochemical, biotinylated probe, 635/667 nm fluorescence (AID 1099); conditions: higher = more signal;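 note: score merges 667nm spot fluorescence with signal to noise across triplicate slides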
# [3] = small-molecule microarray binders of probe aCHRDL2, primary screen, biochemical, biotinylated probe, 635/667 nm fluorescence (AID 1100); conditions: higher = more signal
# [4] = splicing luciferase reporter signal modulators, primary screen, spliceosome inhibition project, cell-based, HEK293, splice +/- reporter (AID 1101); conditions: luminescence, 24 h, higher = more signal, called active from +8 up or from −8 down;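 note: HEK293 cells carrying a splicing-competent luciferase reporter gene; test concentration not given here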
# [5] = biological target: Fibroblast growth factor 10 (Homo sapiens) (UniProt O15520); experiment: FGF10 binders on small-molecule microarrays, primary screen, biochemical, small-molecule microarray, 635 nm fluorescence (AID 1102); conditions: FGF10 binding, fluorescence 635 nm, higher = more signal
# [6] = system: glycogen synthase kinase-3 (GSK3A per assay name; protocol says GSK3B); experiment: GSK3 binders on small-molecule microarrays, primary screen, biochemical, small-molecule microarray, 635 nm fluorescence, GSK3A (AID 1103); conditions: small-molecule microarray binding, fluorescence 635 nm; higher = more signal; note: the record names both GSK3A and GSK3B
# [7] = biological target: Epidermal growth factor receptor (Homo sapiens) (UniProt P00533); experiment: EGFR binders on small-molecule microarrays, primary screen, biochemical, small-molecule microarray, 635 nm fluorescence (AID 1104); conditions: EGFR binding, higher = more signal;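 note: score merges 667 nm emission intensity with spot signal to noise over triplicate slides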
# [8] = biological target: Follistatin-related protein 3 (Homo sapiens) (UniProt O95633); experiment: FSTL3 binders on small-molecule microarrays, primary screen, biochemical, small-molecule microarray, 635 nm fluorescence (AID 1105); conditions: FSTL3 binding, higher = more signal;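 note: score merges emission near 667 nm and signal to noise per printed spot across three slides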
# [9] = biological target: Dickkopf-related protein 1 (Homo sapiens) (UniProt O94907); experiment: DKK1 binders on small-molecule microarrays, primary screen, biochemical, small-molecule microarray, 635 nm fluorescence scan (AID 1106); conditions: DKK1 binding, higher = more signal;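 note: score merges emission near 667 nm with signal to noise over three replicate slides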
# [10] = system: Inhibin beta A chain (activin A); experiment: INHBA (activin A) binders on microarrays, primary screen, biochemical, small-molecule microarray, 635 nm fluorescence scan (AID 1107); conditions: small-molecule microarray binding, higher = more signal;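 note: mouse activin A protein probed at 4.33 µg/mL on printed slides; score merges bound-protein fluorescence near 667 nm with spot signal-to-noise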
# [11] = system: Human papillomavirus type 1a protein E7 (residues 44-93); experiment: HPV1a E7 fragment binders on microarrays, primary screen, biochemical, small-molecule microarray, residues 44-93, 635 nm fluorescence (AID 1108); conditions: small-molecule microarray binding, fluorescence 635 nm; higher = more signal;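 note: E7 fragment applied at 1 µg/mL in TBST for 1 h at 4 C; score combines spot fluorescence with its signal to noise ratio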
# [12] = modulators of HCV replicon luciferase signal, primary screen, HCV replication inhibitor project, Huh7 cells, luciferase reporter (AID 1109); conditions: 48 h, higher = more signal;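 note: huh7 hepatoma cells harbouring a luciferase neomycin HCV replicon reporter; luciferase luminescence as measure of HCV replicon replication; test concentration not given here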
# [13] = biological target: Left-right determination factor 2 (Homo sapiens) (UniProt O00292); experiment: LEFTY2 binders on small-molecule microarrays, primary screen, biochemical, small-molecule microarray, 635 nm fluorescence scan (AID 1110); conditions: LEFTY2 binding, higher = more signal
# [14] = biological target: Calmodulin-1 (Homo sapiens) (UniProt P0DP23); experiment: CALM1 binders on microarrays, EGTA buffer, profiling panel, biochemical, small-molecule microarray, Cy5-labelled CALM1 (AID 1111); conditions: Cy5-CALM1 binding fluorescence, higher = more signal;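 note: labelled calmodulin applied in Tris saline Tween buffer holding calcium plus EGTA and DTT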
# [15] = biological target: Calmodulin-1 (Homo sapiens) (UniProt P0DP23); experiment: calcium-bound CALM1 binders on microarrays, profiling panel, artefact control for SMM control-protein annotation, biochemical, small-molecule microarray, Cy5-labelled CALM1, plus calcium (AID 1112); conditions: Cy5-CALM1 binding fluorescence, higher = more signal;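 note: score merges spot fluorescence with signal to noise from triplicate slides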
# [16] = small-molecule microarray binders of probe aWnt5a, primary screen, biochemical, biotinylated probe, 635/667 nm fluorescence (AID 1113); conditions: higher = more signal;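 note: score merges 667 nm fluorescence intensity with signal-to-noise per printed feature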
# [17] = small-molecule microarray binders of probe aShh, primary screen, biochemical, biotinylated probe, 635/667 nm fluorescence (AID 1114); conditions: higher = more signal;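 note: probe is biotin-labelled aShh protein from a stem cell growth factor screen; measures binding of labelled protein to compounds printed on the slide; score merges feature fluorescence at 667 nm with signal-to-noise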
# [18] = small-molecule microarray binders of probe aNog, primary screen, biochemical, biotinylated probe, 635/667 nm fluorescence (AID 1115); conditions: higher = more signal;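 note: probe is biotinylated aNog protein used at 0.15 µg/mL for 1 h at 4 C; z-score combines 667 nm fluorescence of each spot with its signal to noise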
# [19] = biological target: Torsin-1A-interacting protein 1 (Homo sapiens) (UniProt Q5JTV8); experiment: LAP1 binders from COS7 cell lysate, primary screen, small-molecule microarray, 635/667 nm fluorescence (AID 1116); conditions: COS7-hLAP1 lysate binding, 635 nm fluorescence, higher = more signal
# [20] = biological target: Alpha-bungarotoxin (Bungarus multicinctus) (UniProt P60615); experiment: alpha-bungarotoxin binders on microarray, profiling panel, artefact control for SMM control protein annotation, biochemical, small-molecule microarray, Alexa647 label, 635/667 nm fluorescence (AID 1117); conditions: alpha-BTX-A647 binding fluorescence, higher = more signal
# Chain of Alpha-bungarotoxin (Bungarus multicinctus) (P60615 whole entry, looked up): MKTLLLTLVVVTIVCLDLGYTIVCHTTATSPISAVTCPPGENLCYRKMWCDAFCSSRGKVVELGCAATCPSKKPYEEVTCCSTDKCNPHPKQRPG
# Chain of Follistatin-related protein 3 (Homo sapiens) (O95633 whole entry, looked up): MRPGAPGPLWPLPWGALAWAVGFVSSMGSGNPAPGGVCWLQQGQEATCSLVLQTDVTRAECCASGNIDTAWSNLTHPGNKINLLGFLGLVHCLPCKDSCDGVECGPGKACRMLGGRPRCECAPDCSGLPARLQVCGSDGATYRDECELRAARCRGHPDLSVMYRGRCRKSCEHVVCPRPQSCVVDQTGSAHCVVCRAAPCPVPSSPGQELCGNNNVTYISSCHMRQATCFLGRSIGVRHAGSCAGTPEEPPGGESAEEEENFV
# Chain of Torsin-1A-interacting protein 1 (Homo sapiens) (Q5JTV8 whole entry, looked up): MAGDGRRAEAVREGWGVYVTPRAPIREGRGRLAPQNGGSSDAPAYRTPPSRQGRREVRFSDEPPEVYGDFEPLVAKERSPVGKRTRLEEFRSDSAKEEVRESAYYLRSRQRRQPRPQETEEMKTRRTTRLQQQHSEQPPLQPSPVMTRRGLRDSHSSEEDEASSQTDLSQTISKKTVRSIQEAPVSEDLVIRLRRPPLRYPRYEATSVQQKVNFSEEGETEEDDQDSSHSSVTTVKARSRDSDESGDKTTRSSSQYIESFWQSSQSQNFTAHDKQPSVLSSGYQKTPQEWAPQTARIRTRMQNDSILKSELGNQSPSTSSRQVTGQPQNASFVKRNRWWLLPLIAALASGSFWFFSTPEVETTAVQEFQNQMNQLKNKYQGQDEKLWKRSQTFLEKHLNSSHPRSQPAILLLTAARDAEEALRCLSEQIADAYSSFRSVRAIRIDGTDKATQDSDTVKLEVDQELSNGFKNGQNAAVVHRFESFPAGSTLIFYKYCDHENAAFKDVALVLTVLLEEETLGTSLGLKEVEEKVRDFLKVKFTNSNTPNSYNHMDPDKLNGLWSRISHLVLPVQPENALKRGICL
# Chain of Epidermal growth factor receptor (Homo sapiens) (P00533 whole entry, looked up): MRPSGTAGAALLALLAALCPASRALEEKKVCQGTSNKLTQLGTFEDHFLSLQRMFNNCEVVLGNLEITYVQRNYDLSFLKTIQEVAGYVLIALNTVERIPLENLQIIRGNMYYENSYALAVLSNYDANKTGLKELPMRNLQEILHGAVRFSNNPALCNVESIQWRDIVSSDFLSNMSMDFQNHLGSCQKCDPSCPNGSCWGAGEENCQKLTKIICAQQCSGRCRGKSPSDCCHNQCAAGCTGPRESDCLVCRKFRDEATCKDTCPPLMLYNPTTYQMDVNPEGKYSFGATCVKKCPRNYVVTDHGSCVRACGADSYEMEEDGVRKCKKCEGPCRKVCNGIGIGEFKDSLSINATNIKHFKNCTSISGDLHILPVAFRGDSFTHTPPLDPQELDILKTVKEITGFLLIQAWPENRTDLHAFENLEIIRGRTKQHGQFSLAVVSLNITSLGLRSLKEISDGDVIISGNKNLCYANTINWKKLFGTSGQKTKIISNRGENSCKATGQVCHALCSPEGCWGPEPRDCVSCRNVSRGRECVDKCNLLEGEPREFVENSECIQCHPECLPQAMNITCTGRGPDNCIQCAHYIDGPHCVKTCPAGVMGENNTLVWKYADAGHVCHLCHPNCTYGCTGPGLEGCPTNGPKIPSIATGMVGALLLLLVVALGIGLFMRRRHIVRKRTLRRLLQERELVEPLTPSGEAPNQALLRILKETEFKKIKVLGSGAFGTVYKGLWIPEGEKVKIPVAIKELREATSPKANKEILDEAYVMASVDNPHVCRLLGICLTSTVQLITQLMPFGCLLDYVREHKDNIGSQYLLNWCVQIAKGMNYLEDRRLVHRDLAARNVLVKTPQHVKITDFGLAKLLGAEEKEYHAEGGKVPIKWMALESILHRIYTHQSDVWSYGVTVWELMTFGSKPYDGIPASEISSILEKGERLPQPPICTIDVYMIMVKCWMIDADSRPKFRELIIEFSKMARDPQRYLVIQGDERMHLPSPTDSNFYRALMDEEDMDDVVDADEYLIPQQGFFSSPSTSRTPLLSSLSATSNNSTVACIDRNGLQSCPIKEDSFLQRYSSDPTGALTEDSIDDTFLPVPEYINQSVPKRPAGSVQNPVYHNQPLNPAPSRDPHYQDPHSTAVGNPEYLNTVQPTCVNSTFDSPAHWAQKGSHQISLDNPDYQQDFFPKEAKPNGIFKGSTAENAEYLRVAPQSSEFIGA
# Chain of Dickkopf-related protein 1 (Homo sapiens) (O94907 whole entry, looked up): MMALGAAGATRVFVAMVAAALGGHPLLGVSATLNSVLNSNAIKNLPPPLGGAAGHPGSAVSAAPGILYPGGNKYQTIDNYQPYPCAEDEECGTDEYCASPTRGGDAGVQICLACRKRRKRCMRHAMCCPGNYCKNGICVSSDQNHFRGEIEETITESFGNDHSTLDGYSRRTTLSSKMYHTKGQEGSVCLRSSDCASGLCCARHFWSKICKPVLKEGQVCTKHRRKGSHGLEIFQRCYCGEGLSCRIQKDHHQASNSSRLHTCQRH
# Chain of Left-right determination factor 2 (Homo sapiens) (O00292 whole entry, looked up): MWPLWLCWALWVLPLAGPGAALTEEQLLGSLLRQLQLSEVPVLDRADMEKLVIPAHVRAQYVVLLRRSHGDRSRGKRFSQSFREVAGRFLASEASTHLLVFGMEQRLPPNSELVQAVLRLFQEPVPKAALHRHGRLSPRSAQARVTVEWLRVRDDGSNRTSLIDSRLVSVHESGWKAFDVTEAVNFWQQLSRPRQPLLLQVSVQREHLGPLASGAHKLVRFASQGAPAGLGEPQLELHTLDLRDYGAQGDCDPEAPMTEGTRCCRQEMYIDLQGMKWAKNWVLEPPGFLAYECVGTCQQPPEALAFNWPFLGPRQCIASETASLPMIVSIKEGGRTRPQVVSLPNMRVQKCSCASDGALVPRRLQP
# Chain of Fibroblast growth factor 10 (Homo sapiens) (O15520 whole entry, looked up): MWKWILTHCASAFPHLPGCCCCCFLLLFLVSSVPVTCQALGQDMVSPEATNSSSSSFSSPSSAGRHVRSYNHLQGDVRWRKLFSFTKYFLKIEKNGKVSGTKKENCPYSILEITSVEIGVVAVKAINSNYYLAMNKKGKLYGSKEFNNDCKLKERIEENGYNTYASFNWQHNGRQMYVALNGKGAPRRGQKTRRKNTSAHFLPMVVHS
Structure (SMILES),composite z-score [1],composite z-score [2],composite z-score [3],z-score [4],composite z-score [5],composite z-score [6],composite z-score [7],composite z-score [8],composite z-score [9],composite z-score [10],composite z-score [11],z-score [12],composite z-score [13],composite z-score [14],composite z-score [15],composite z-score [16],composite z-score [17],composite z-score [18],composite z-score [19],composite z-score [20]
C[C@@H]1CC[C@H]2C(=O)N3[C@@H](CC[C@@H](C)[C@@H]3c3cccc(N4CCOCC4)c3)C(=O)N2[C@H]1c1cccc(N2CCOCC2)c1,1.15,0.335,0.189,-0.188 (inactive),0.37,0.513,0.224,1.12,1.82,0.866,0.384,0.27,0.676,-0.413,-0.403,-0.0478,0.51,-0.459,0.653,1.03
C=C(CCCC)C(=O)CC[C@@H](OC(=O)c1cccnc1)c1cccc(OCCO)c1,1.48,-0.246,0.238,3.57 (inactive),0.72,0.13,-0.237,-0.242,0.265,1.2,-0.0891,-3.58,0.0009,-0.708,-1.47,-0.0213,-0.0977,0.314,0.469,1.76
NC(=O)[C@H]1[C@@H]2C(=O)O[C@@H](c3ccccc3)[C@@H](c3ccccc3)N2[C@@H](c2ccc(O)cc2)[C@]12C(=O)Nc1ccc(C#CCCO)cc12,1.61,-0.0626,0.604,-0.205 (inactive),-0.187,-1.6,-1.52,-0.681,-0.889,-0.142,-1.74,0.179,-1.05,-0.742,0.661,-0.175,-0.0769,-0.158,-0.819,-1.58
O=C1C2C=CC(C(O)c3ccccc3)N(n3cnnc3)C2C(=O)N1Cc1ccccc1 (stereo not given),0.0854,0.446,0.908,-0.524 (inactive),0.0573,-0.279,0.392,-0.117,-0.433,1.46,-0.447,0.573,-0.237,0.206,-0.372,0.0357,-0.0594,0.319,0.327,0.449
CC/C=C/C(=O)N(C[C@@H]1CCCO1)[C@@H]1CC(C(=O)NCCO)=C[C@H](Oc2c(I)cc(CO)cc2OC)[C@H]1O,-0.251,-0.154,-0.162,-1.44 (inactive),0.541,-0.208,0.0798,-0.434,0.554,0.0756,-0.2,-0.277,0.208,-0.33,0.0262,0.497,0.138,0.124,0.371,0.515
